Source: paper PMC8384837, “Expanding the binding specificity for RNA recognition by a PUF domain”

Key:
Assay in all cases: yeast three-hybrid, YBZ-1, SC-Leu-His + 0.5 mM 3-AT, 4 days
Settings in all cases: tags: N-Gal4 AD-HA kept; label: inside an RPR1-promoter hybrid RNA with tandem MS2 sites; ssRNA
PUM1 PUF domain R8-LWR = PUM1 PUF domain R8-LWR (Homo sapiens, UniProt Q14671 828-1176, N1122L;Y1123W;Q1126R)
In short: (§1)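 The interaction score is the log change in variant frequency from input to selection. Scores were computed in log2 with a pseudocount of 1 for absent variants, using Illumina sequencing of PCR-amplified repeat regions. The input came from four days on SC-Leu and the selection from four days on SC-Leu-His + 0.5 mM 3-AT. The cells were strain YBZ-1 (LexA–MS2 coat fusion, HIS3 reporter) co-expressing Pumilio-1 PUF domain libraries and matching RNA elements from a centromeric plasmid.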

PUM1 PUF domain R8-VWQ = PUM1 PUF domain R8-VWQ (Homo sapiens, UniProt Q14671 828-1176, N1122V;Y1123W)
In short: as §1

PUM1 PUF domain R8-SWG = PUM1 PUF domain R8-SWG (Homo sapiens, UniProt Q14671 828-1176, N1122S;Y1123W;Q1126G)
In short: as §1

PUM1 PUF domain R8-RGK = PUM1 PUF domain R8-RGK (Homo sapiens, UniProt Q14671 828-1176, N1122R;Y1123G;Q1126K)
In short: as §1

PUM1 PUF domain R8-PFK = PUM1 PUF domain R8-PFK (Homo sapiens, UniProt Q14671 828-1176, N1122P;Y1123F;Q1126K)
PUM1 PUF domain R8-PFK, sequence (Q14671 828-1176 N1122P/Y1123F/Q1126K): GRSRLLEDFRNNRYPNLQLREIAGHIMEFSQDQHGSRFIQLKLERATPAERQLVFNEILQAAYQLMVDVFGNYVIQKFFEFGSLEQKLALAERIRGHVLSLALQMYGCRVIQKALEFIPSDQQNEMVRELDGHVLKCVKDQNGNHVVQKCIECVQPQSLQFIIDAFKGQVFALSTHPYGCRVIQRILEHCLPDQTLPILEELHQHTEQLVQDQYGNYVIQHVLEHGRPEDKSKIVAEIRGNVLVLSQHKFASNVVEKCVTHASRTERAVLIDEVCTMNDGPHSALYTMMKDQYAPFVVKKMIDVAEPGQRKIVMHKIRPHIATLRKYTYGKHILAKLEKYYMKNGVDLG
In short: as §1

PUM1 PUF domain R4-SNM = PUM1 PUF domain R4-SNM (Homo sapiens, UniProt Q14671 828-1176, N971S;H972N;Q975M)
In short: as §1

PUM1 PUF domain R3-APF = PUM1 PUF domain R3-APF (Homo sapiens, UniProt Q14671 828-1176, C935A;R936P;Q939F)
In short: as §1

PUM1 PUF domain R3-GRF = PUM1 PUF domain R3-GRF (Homo sapiens, UniProt Q14671 828-1176, C935G;Q939F)
PUM1 PUF domain R3-GRF, sequence (Q14671 828-1176 C935G/Q939F): as the sequence (Q14671 828-1176 N1122P/Y1123F/Q1126K) above, with C108G, Q112F, P295N, F296Y, K299Q counted along it
In short: as §1

PUM1 PUF domain R5-ARR = PUM1 PUF domain R5-ARR (Homo sapiens, UniProt Q14671 828-1176, C1007A;Q1011R)
PUM1 PUF domain R5-ARR, sequence (Q14671 828-1176 C1007A/Q1011R): as the sequence (Q14671 828-1176 N1122P/Y1123F/Q1126K) above, with C180A, Q184R, P295N, F296Y, K299Q counted along it
In short: as §1

PUM1 PUF domain R3-GFG = PUM1 PUF domain R3-GFG (Homo sapiens, UniProt Q14671 828-1176, C935G;R936F;Q939G)
PUM1 PUF domain R3-GFG, sequence (Q14671 828-1176 C935G/R936F/Q939G): as the sequence (Q14671 828-1176 N1122P/Y1123F/Q1126K) above, with C108G, R109F, Q112G, P295N, F296Y, K299Q counted along it
In short: as §1

PUM1 PUF domain R3-GPS = PUM1 PUF domain R3-GPS (Homo sapiens, UniProt Q14671 828-1176, C935G;R936P;Q939S)
PUM1 PUF domain R3-GPS, sequence (Q14671 828-1176 C935G/R936P/Q939S): as the sequence (Q14671 828-1176 N1122P/Y1123F/Q1126K) above, with C108G, R109P, Q112S, P295N, F296Y, K299Q counted along it
In short: as §1

PUM1 PUF domain R4-SMT = PUM1 PUF domain R4-SMT (Homo sapiens, UniProt Q14671 828-1176, N971S;H972M;Q975T)
PUM1 PUF domain R4-SMT, sequence (Q14671 828-1176 N971S/H972M/Q975T): as the sequence (Q14671 828-1176 N1122P/Y1123F/Q1126K) above, with N144S, H145M, Q148T, P295N, F296Y, K299Q counted along it
In short: as §1

PUM1 PUF domain R7-GGN = PUM1 PUF domain R7-GGN (Homo sapiens, UniProt Q14671 828-1176, S1079G;N1080G;E1083N)
In short: as §1

PUM1 PUF domain R7-RVV = PUM1 PUF domain R7-RVV (Homo sapiens, UniProt Q14671 828-1176, S1079R;N1080V;E1083V)
In short: as §1

PUM1 PUF domain R3-KSG = PUM1 PUF domain R3-KSG (Homo sapiens, UniProt Q14671 828-1176, C935K;R936S;Q939G)
In short: as §1

PUM1 PUF domain R3-NPR = PUM1 PUF domain R3-NPR (Homo sapiens, UniProt Q14671 828-1176, C935N;R936P;Q939R)
PUM1 PUF domain R3-NPR, sequence (Q14671 828-1176 C935N/R936P/Q939R): as the sequence (Q14671 828-1176 N1122P/Y1123F/Q1126K) above, with C108N, R109P, Q112R, P295N, F296Y, K299Q counted along it
In short: as §1

PUM1 PUF domain R4-EWY = PUM1 PUF domain R4-EWY (Homo sapiens, UniProt Q14671 828-1176, N971E;H972W;Q975Y)
In short: as §1

PUM1 PUF domain R3-TCE = PUM1 PUF domain R3-TCE (Homo sapiens, UniProt Q14671 828-1176, C935T;R936C;Q939E)
PUM1 PUF domain R3-TCE, sequence (Q14671 828-1176 C935T/R936C/Q939E): as the sequence (Q14671 828-1176 N1122P/Y1123F/Q1126K) above, with C108T, R109C, Q112E, P295N, F296Y, K299Q counted along it
In short: as §1

PUM1 PUF domain R1-RKM = PUM1 PUF domain R1-RKM (Homo sapiens, UniProt Q14671 828-1176, S863R;R864K;Q867M)
PUM1 PUF domain R1-RKM, sequence (Q14671 828-1176 S863R/R864K/Q867M): as the sequence (Q14671 828-1176 N1122P/Y1123F/Q1126K) above, with S36R, R37K, Q40M, P295N, F296Y, K299Q counted along it
In short: as §1

GGCUAGAACUAGUGGAUCCCCCGGCGCCCGGCGGCUCGAGCCCGGGUAAGCGUAAAUAGUCUGCAUGCCGCCGGGCGCCAUGCCUGCAGGUCGACUCUAGAAAACAUG
binding signal (PUM1 PUF domain R8-LWR): 4.82 log2 enrichment (interaction score)
binding signal (PUM1 PUF domain R8-VWQ): 2.89 log2 enrichment (interaction score)
binding signal (PUM1 PUF domain R8-SWG): 2.43 log2 enrichment (interaction score)
binding signal (PUM1 PUF domain R8-RGK): 2.62 log2 enrichment (interaction score)
binding signal (PUM1 PUF domain R8-PFK): 4.13 log2 enrichment (interaction score)

GGCUAGAACUAGUGGAUCCCCCGGCGCCCGGCGGCUCGAGCCCGGGUAAGUGUAAAUAGUCUGCAUGCCGCCGGGCGCCAUGCCUGCAGGUCGACUCUAGAAAACAUG
binding signal (PUM1 PUF domain R8-LWR): 4.7 log2 enrichment (interaction score)
binding signal (PUM1 PUF domain R4-SNM): 2 log2 enrichment (interaction score)
binding signal (PUM1 PUF domain R8-SWG): 2.95 log2 enrichment (interaction score)
binding signal (PUM1 PUF domain R8-RGK): 0.16 log2 enrichment (interaction score)
binding signal (PUM1 PUF domain R3-APF): 5.42 log2 enrichment (interaction score)
binding signal (PUM1 PUF domain R3-GRF): 4.89 log2 enrichment (interaction score)
binding signal (PUM1 PUF domain R5-ARR): 4.33 log2 enrichment (interaction score)
binding signal (PUM1 PUF domain R3-GFG): 3.47 log2 enrichment (interaction score)
binding signal (PUM1 PUF domain R3-GPS): 2.12 log2 enrichment (interaction score)
binding signal (PUM1 PUF domain R4-SMT): 1.34 log2 enrichment (interaction score)
binding signal (PUM1 PUF domain R8-PFK): 5.15 log2 enrichment (interaction score)

GGCUAGAACUAGUGGAUCCCCCGGCGCCCGGCGGCUCGAGCCCGGGUAAGUUUAAAUAGUCUGCAUGCCGCCGGGCGCCAUGCCUGCAGGUCGACUCUAGAAAACAUG
binding signal (PUM1 PUF domain R7-GGN): 3.78 log2 enrichment (interaction score)
binding signal (PUM1 PUF domain R7-RVV): 2.58 log2 enrichment (interaction score)

GGCUAGAACUAGUGGAUCCCCCGGCGCCCGGCGGCUCGAGCCCGGGUAAGUGUAAUUAGUCUGCAUGCCGCCGGGCGCCAUGCCUGCAGGUCGACUCUAGAAAACAUG
binding signal (PUM1 PUF domain R3-KSG): 2.51 log2 enrichment (interaction score)
binding signal (PUM1 PUF domain R3-GRF): 0.84 log2 enrichment (interaction score)
binding signal (PUM1 PUF domain R3-GPS): 1.97 log2 enrichment (interaction score)
binding signal (PUM1 PUF domain R3-NPR): 2.25 log2 enrichment (interaction score)

GGCUAGAACUAGUGGAUCCCCCGGCGCCCGGCGGCUCGAGCCCGGGUAAGUGUAUAUAGUCUGCAUGCCGCCGGGCGCCAUGCCUGCAGGUCGACUCUAGAAAACAUG
binding signal (PUM1 PUF domain R4-SNM): 2.9 log2 enrichment (interaction score)
binding signal (PUM1 PUF domain R4-EWY): 5.52 log2 enrichment (interaction score)
binding signal (PUM1 PUF domain R4-SMT): 5.3 log2 enrichment (interaction score)

GGCUAGAACUAGUGGAUCCCCCGGCGCCCGGCGGCUCGAGCCCGGGUAAGUGUAAGUAGUCUGCAUGCCGCCGGGCGCCAUGCCUGCAGGUCGACUCUAGAAAACAUG
binding signal (PUM1 PUF domain R3-TCE): 5.59 log2 enrichment (interaction score)
binding signal (PUM1 PUF domain R3-GFG): 1.23 log2 enrichment (interaction score)

GGCUAGAACUAGUGGAUCCCCCGGCGCCCGGCGGCUCGAGCCCGGGUAAGUGUAAAUUGUCUGCAUGCCGCCGGGCGCCAUGCCUGCAGGUCGACUCUAGAAAACAUG
binding signal (PUM1 PUF domain R1-RKM): 3.28 log2 enrichment (interaction score)

GGCUAGAACUAGUGGAUCCCCCGGCGCCCGGCGGCUCGAGCCCGGGUAAGUGUCAAUAGUCUGCAUGCCGCCGGGCGCCAUGCCUGCAGGUCGACUCUAGAAAACAUG
binding signal (PUM1 PUF domain R5-ARR): 4.7 log2 enrichment (interaction score)
